Source: PubChem BioAssay AID1159580 (chemical genetic matrix, 2015)
“And” between values parts separate entries of the source, which are not always exact repeats. Equal values may be shown once. Hit rate of the full screen: of about 5,500 compounds, about 2,000 (36%) were called active. Not shown: some 18% with an inconclusive outcome. Rule as the data show it: active = normalized growth mostly below about 0.91 (no sharp cut-off); inconclusive = no clear call, values can overlap the other calls; inactive = mostly above about 0.92. The list shows a part of the results.

Test: chemical genetic growth profiling, strain panel (AID 1159580);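 also: tested at 20 µM; growth read once vehicle control cultures reached saturation at 30 °C; 1 = growth at the plate median or of vehicle wells; lower values mean less growth of the strain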
Conditions: growth OD

Measured: normalized growth

C[N+](C)(C)CCCCCC[N+](C)(C)C
inactive: S. cerevisiae deletion strains, locus YAL013W, strain DEP1, active compounds read low 1.01 | S. cerevisiae deletion strains, locus YAL040C, strain CLN3, active compounds read low 0.978 and 0.988 | S. cerevisiae deletion strains, locus YBR021W, strain FUR4, active compounds read low 0.997 | S. cerevisiae deletion strains, locus YBR229C, strain ROT2, active compounds read low 0.995 | S. cerevisiae deletion strains, locus YCL029C, strain bik1, active compounds read low 0.988 | S. cerevisiae deletion strains, locus YCL061C, strain MRC1 (second series), active compounds read low 1.01 and 1 | S. cerevisiae deletion strains, locus YDL035C, strain GPR1, active compounds read low 1 | S. cerevisiae deletion strains, locus YDL074C, strain BRE1, active compounds read low 1.07 | S. cerevisiae deletion strains, locus YDL101C, strain DUN1, active compounds read low 0.993 | S. cerevisiae deletion strains, locus YDL134C, strain PPH21, active compounds read low 0.98 | S. cerevisiae deletion strains, locus YDL185W, strain tfp1, active compounds read low 0.984 | S. cerevisiae deletion strains, locus YDL192W, strain arf1, active compounds read low 0.98 | S. cerevisiae deletion strains, locus YDR101C, strain arx1, active compounds read low 1.03 | S. cerevisiae deletion strains, locus YDR150W, strain NUM1, active compounds read low 1 and 0.998 | S. cerevisiae deletion strains, locus YDR162C, strain NBP2, active compounds read low 0.985 | S. cerevisiae deletion strains, locus YDR318W, strain mcm21, active compounds read low 0.984 | S. cerevisiae deletion strains, locus YDR363W, strain ESC2, active compounds read low 1.01 and 0.998 | S. cerevisiae deletion strains, locus YDR388W, active compounds read low 0.982 | S. cerevisiae deletion strains, locus YDR502C, strain sam2, active compounds read low 0.985 | S. cerevisiae deletion strains, locus YEL061C, strain CIN8, active compounds read low 0.993 | S. cerevisiae deletion strains, locus YER002W, strain NOP16, active compounds read low 1.03 and 1 | S. cerevisiae deletion strains, locus YER110C, active compounds read low 0.979 | S. cerevisiae deletion strains, locus YER155C, strain BEM2, active compounds read low 0.998 | S. cerevisiae deletion strains, locus YER167W, strain BCK2, active compounds read low 0.994 | S. cerevisiae deletion strains, locus YGL078C, strain dbp3, active compounds read low 0.981 | S. cerevisiae deletion strains, locus YGL086W, strain mad1, active compounds read low 1.02 | S. cerevisiae deletion strains, locus YGL248W, strain PDE1, active compounds read low 1 | S. cerevisiae deletion strains, locus YGR078C, strain PAC10, active compounds read low 1.03 and 0.99 | S. cerevisiae deletion strains, locus YGR135W, strain pre9, active compounds read low 0.95 | S. cerevisiae deletion strains, locus YGR229C, strain SMI1, active compounds read low 0.99 | S. cerevisiae deletion strains, locus YGR252W, strain gcn5, active compounds read low 0.948 | S. cerevisiae deletion strains, locus YHR030C, strain SLT2, active compounds read low 0.987 and 1.05 | S. cerevisiae deletion strains, locus YHR079C, strain IRE1 (second series), active compounds read low 0.993 | S. cerevisiae deletion strains, locus YHR079C, strain IRE1, active compounds read low 1.04 | S. cerevisiae deletion strains, locus YHR094C, strain hxt1, active compounds read low 0.987 | S. cerevisiae deletion strains, locus YHR129C, strain ARP1, active compounds read low 0.988 | S. cerevisiae deletion strains, locus YHR200W, strain rpn10, active compounds read low 0.989 | S. cerevisiae deletion strains, locus YIL066C, strain RNR3, active compounds read low 0.994 | S. cerevisiae deletion strains, locus YIL073C, strain SPO22, active compounds read low 0.953 | S. cerevisiae deletion strains, locus YIL125W, strain kgd1, active compounds read low 1 | S. cerevisiae deletion strains, locus YIR030C, strain dcg1, active compounds read low 0.985 | S. cerevisiae deletion strains, locus YJL095W, strain BCK1, active compounds read low 1 and 1.05 | S. cerevisiae deletion strains, locus YJL134W, strain LCB3, active compounds read low 0.989 | S. cerevisiae deletion strains, locus YJL168C, strain set2, active compounds read low 1 | S. cerevisiae deletion strains, locus YJL187C, strain SWE1 (second series), active compounds read low 0.999 | S. cerevisiae deletion strains, locus YJR043C, strain POL32, active compounds read low 1 | S. cerevisiae deletion strains, locus YJR066W, strain TOR1, active compounds read low 0.96 | S. cerevisiae deletion strains, locus YJR075W, strain HOC1, active compounds read low 0.998 and 1.01 | S. cerevisiae deletion strains, locus YKL009W, strain mrt4, active compounds read low 0.99 | S. cerevisiae deletion strains, locus YKL068W, active compounds read low 0.988 | S. cerevisiae deletion strains, locus YKL085W, strain MDH1 (second series), active compounds read low 0.998 | S. cerevisiae deletion strains, locus YKL085W, strain MDH1, active compounds read low 0.998 | S. cerevisiae deletion strains, locus YKL190W, strain CNB1, active compounds read low 1.01 | S. cerevisiae deletion strains, locus YKR001C, strain vps1, active compounds read low 1 | S. cerevisiae deletion strains, locus YLR039C, strain RIC1, active compounds read low 1 | S. cerevisiae deletion strains, locus YLR058C, strain SHM2, active compounds read low 0.987 | S. cerevisiae deletion strains, locus YLR102C, strain apc9, active compounds read low 0.987 | S. cerevisiae deletion strains, locus YLR113W, strain HOG1, active compounds read low 1.1 | S. cerevisiae deletion strains, locus YLR262C, strain YPT6, active compounds read low 0.97 | S. cerevisiae deletion strains, locus YLR268W, strain sec22, active compounds read low 0.99 | S. cerevisiae deletion strains, locus YLR330W, strain CHS5, active compounds read low 0.99 | S. cerevisiae deletion strains, locus YLR342W, strain FKS1 (second series), active compounds read low 0.976 | S. cerevisiae deletion strains, locus YLR371W, strain rom2, active compounds read low 0.988 | S. cerevisiae deletion strains, locus YLR418C, strain cdc73, active compounds read low 0.946 | S. cerevisiae deletion strains, locus YML016C, strain PPZ1, active compounds read low 0.99 | S. cerevisiae deletion strains, locus YML032C, strain rad52, active compounds read low 1 | S. cerevisiae deletion strains, locus YML124C, strain tub3, active compounds read low 0.995 | S. cerevisiae deletion strains, locus YMR078C, strain ctf18, active compounds read low 0.983 | S. cerevisiae deletion strains, locus YMR223W, strain ubp8, active compounds read low 0.964 | S. cerevisiae deletion strains, locus YMR263W, strain SAP30, active compounds read low 1.01 and 0.998 | S. cerevisiae deletion strains, locus YMR307W, strain GAS1, active compounds read low 0.96 and 1.01 | S. cerevisiae deletion strains, locus YNL067W, strain RPL9B, active compounds read low 1.01 | S. cerevisiae deletion strains, locus YNL128W, strain TEP1, active compounds read low 0.992 and 1.01 | S. cerevisiae deletion strains, locus YNL153C, strain GIM3, active compounds read low 1.03 and 1.01 | S. cerevisiae deletion strains, locus YNL175C, strain NOP13, active compounds read low 0.99 and 1.02 | S. cerevisiae deletion strains, locus YNL183C, strain NPR1, active compounds read low 1.01 | S. cerevisiae deletion strains, locus YNL197C, strain WHI3, active compounds read low 0.999 and 1.02 | S. cerevisiae deletion strains, locus YNL224C, strain SQS1, active compounds read low 0.994 and 1.04 | S. cerevisiae deletion strains, locus YNL233W, strain BNI4, active compounds read low 1.01 | S. cerevisiae deletion strains, locus YNL250W, strain rad50, active compounds read low 0.957 | S. cerevisiae deletion strains, locus YNL271C, strain bni1, active compounds read low 0.984 | S. cerevisiae deletion strains, locus YNL298W, strain CLA4, active compounds read low 0.981 | S. cerevisiae deletion strains, locus YNL307C, strain MCK1, active compounds read low 0.985 | S. cerevisiae deletion strains, locus YNL322C, strain KRE1, active compounds read low 0.998 and 0.995 | S. cerevisiae deletion strains, locus YNR052C, strain pop2, active compounds read low 0.987 | S. cerevisiae deletion strains, locus YOL006C, strain TOP1, active compounds read low 1.06 | S. cerevisiae deletion strains, locus YOL012C, strain htz1 1.51 | S. cerevisiae deletion strains, locus YOL147C, strain pex11, active compounds read low 0.99 | S. cerevisiae deletion strains, locus YOR061W, strain CKA2, active compounds read low 0.995 | S. cerevisiae deletion strains, locus YOR069W, strain VPS5, active compounds read low 0.987 | S. cerevisiae deletion strains, locus YOR083W, strain WHI5 (second series), active compounds read low 0.968 and 0.999 | S. cerevisiae deletion strains, locus YOR136W, strain idh2, active compounds read low 0.994 | S. cerevisiae deletion strains, locus YOR144C, strain elg1, active compounds read low 0.993 | S. cerevisiae deletion strains, locus YOR184W, strain ser1, active compounds read low 0.988 | S. cerevisiae deletion strains, locus YOR231W, strain MKK1, active compounds read low 1.09 | S. cerevisiae deletion strains, locus YOR316C, strain cot1, active compounds read low 0.988 | S. cerevisiae deletion strains, locus YPL055C, strain LGE1, active compounds read low 1.04 | S. cerevisiae deletion strains, locus YPL256C, strain CLN2, active compounds read low 1.05 | S. cerevisiae deletion strains, locus YPR119W, strain clb2, active compounds read low 0.997 | S. cerevisiae deletion strains, locus YPR141C, strain kar3, active compounds read low 0.98 | S. cerevisiae deletion strains, locus YPR163C, strain tif3, active compounds read low 1.01 | S. cerevisiae deletion strains, locus YPR167C, strain met16, active compounds read low 0.983 | S. cerevisiae deletion strains, strain wtn01, active compounds read low 0.982 | S. cerevisiae strains, strain wild type, active compounds read low 0.995
